Assay results from PubChem BioAssay AID504602 (National Center for Advancing Translational Sciences (NCATS), 2011).
Records with an inconclusive call do not appear. Activity calls are given as the source filed them. Calls follow the shape of the dose curve; as a rule, active = well fitted curve in the direction sought with a large enough effect; inconclusive = small, poorly fitted or top-dose-only effect, or effect the other way, or another doubt; inactive = no such curve, though single readings can be large or run the other way.

Assay: Quantitative high throughput screen to test cell viability of anti-malarial compounds targeting the delayed death phenotype
Source text: The biochemical processes that make this organelle essential for erythrocytic stage parasites are not well understood. However, antibiotics, such as azithromycin and tetracycline, which target the apicoplast translational machinery, have a potent antimalarial effect. […] We have developed a cell-based assay that measures parasite growth based on the expression of an integrated copy of a firefly luciferase reporter. To detect small molecules that cause this 'delayed death' phenotype, erythrocytes infected with the luciferase-expressing parasites were incubated with compounds for either one or two generations, corresponding to 48 and 96 hours, respectively. Compounds that inhibit parasite growth in the second generation, but not the first, should be enriched in antimalarials that target the apicoplast. Growth inhibition is detected by a decrease in luciferase activity. The goal of this counterscreen is to measure the cytoxoxicity (against HepG2 cell line) of a set of anti-malarial compounds that target the delayed death pheonotype as identified by the qHTS assay that inhibit the development of the apicoplast in the malarial parasite Plasmodium falciparum. NIH Molecular Libraries Probe Production Network [MLPCN] […]
Cells were plated at a density of 2000 cells/well/5uL in 1536 well white tissue culture plate with culture medium. […] Luminescence was measured using ViewLux (1 second, slow, 2X).

For C[C@@H]1CN([C@@H](C)CO)C(=O)c2cc(NC(=O)Nc3ccccc3)ccc2O[C@@H](C)CCCCO[C@H]1CN(C)C(=O)Oc1ccccc1, the outcome was “inactive”.
